Six1-Eya2 blk: blocks human Six1 binding to Eya2; Q15475+O00167; AlphaScreen GST-Six1/His-Eya2 binding, biochemical; hits give low values; activity change, % (no concentration beside the values); hit rate 0.56% among 360,000; AID 651725; in the data active = activity change below about -65%; inconclusive = mostly about -30% to -63%
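GST-Six1 + His-Eya2 (5X stock: 250/500 nM); Tris pH 8.0, 300 mM NaCl, 0.05% BSA, 0.02% Tween 20; GSH donor/Ni acceptor beads; 1 h 37 °C dark; AlphaScreen readout.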
HP1b binding inh: inhibitors of HP1-beta chromodomain binding to methylated histone tails; P83916; AlphaScreen HP1-beta / biotin-H3K9me3 peptide binding; Potency, µM (doses to about 114 µM), most hits filed as inhibitors; hit rate 0.56% among 390,000; note: nearly all actives have a fitted effect of over 70% in size
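HP1-beta protein (50 nM final) preincubated 30 min at room temperature with biotinylated H3(1-18)K9me3 peptide (50 nM) in PBS pH 7.4, 0.01% Tween-20, then compound added for 30 min. AlphaScreen streptavidin donor/nickel chelate acceptor beads (10 ug/mL final), 30 min dark, luminescence read.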
CtBP-E1A inh: CtBP/E1A binding inhibition; activity change, % (test concentration not listed); hit rate 0.49% among 340,000; AlphaScreen GST-E1A/His-CtBP binding, 1536-well; hits give low values; AID 651724; in the data active = activity change below about -65%; inconclusive = mostly about -30% to -63%
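In 5 uL wells, 23 nL compound meets equimolar GST-E1A and His-CtBP (5X stock 125 nM each) for 2 h, 37 °C. Beads (5X, 50 ug/mL) then 1 h, 37 °C, dark.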
G9a block: inhibitors of human histone lysine methyltransferase G9a | Q96KQ7 | G9a H3K9 monomethylation, AlphaScreen, 2 h | Potency, µM (top dose mostly 102 µM), most hits filed as inhibitors | hit rate 8.8% among 350,000; note: nearly all actives have a fitted effect of over 75% in size
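G9a (20 nM) preincubated 15 min RT with compounds, then 500 nM biotinylated H3K9 peptide and 20 uM SAM added; 2 h RT reaction. Monomethyl-H3K9 product detected by AlphaScreen with anti-H3K9me1 antibody, streptavidin donor and anti-rabbit IgG acceptor beads.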
JMJD2A Tudor: JMJD2A Tudor domain (human) inhibition; O75164; AlphaScreen JMJD2A-Tudor / H3K4me3 peptide binding; Potency, µM (highest dose often 114 µM), hits mostly inhibitors; hit rate 4.4% among 390,000; AID 504339; note: nearly all actives have a fitted effect of over 50% in size
BAZ2B inh: inhibitors of human BAZ2B bromodomain | Potency, µM (doses to about 114 µM), actives largely listed as inhibitors | hit rate 4.4% among 360,000 | Q9UIF8 | AlphaScreen BAZ2B-H3K14Ac peptide displacement; note: nearly all actives have a fitted effect of over 60% in size
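In this displacement format the biotinylated H3(5-23) peptide acetylated at Lys14 serves as ligand at 50 nM, with BAZ2B at 50 nM in PBS pH 7.4 containing 0.01% Tween-20. Donor and acceptor beads are 10 ug/mL final.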
Numbers stand for hits; [ ] = dose if it differs, or a comment. This is a sample that favours compounds with a hit; in the whole collection about 10% have one here. Unless noted, calls come from the whole dose curve; as a rule, active = well fitted inhibition curve with a large enough effect; inconclusive = small, poorly fitted or top-dose-only effect; inactive = no such curve, though single readings can be large or run the other way.

Screening O=C(Nc1ccc(C(F)(F)F)cc1)c1cc(S(=O)(=O)NC2CCCCCC2)ccc1F returned HP1b binding inh inactive, G9a block inactive, JMJD2A Tudor inactive and BAZ2B inh inactive.
CCCC(=O)Nc1cc2c3c(c1)CCN3C(=O)CC2 was read as Six1-Eya2 blk inactive, HP1b binding inh inactive, CtBP-E1A inh inactive, G9a block inactive, JMJD2A Tudor inactive and BAZ2B inh inactive.
Screening COC(=O)[C@@]1(Cc2ccc(F)cc2)[C@H]2c3cc(C(=O)N4CCCC4)n(CCc4ccc(O)c(O)c4)c3C[C@H]2CN1C(=O)c1ccccc1 returned G9a block 7.08µM and BAZ2B inh 39.8µM.
Screening COCCOC(=O)c1[nH]c2c(c1C)C(=O)C(C(=O)OC)C(C)C2 (centres undefined) returned Six1-Eya2 blk inactive, HP1b binding inh inactive, CtBP-E1A inh inactive, G9a block inactive, JMJD2A Tudor inactive and BAZ2B inh inactive.
For COc1ccccc1CCNS(=O)(=O)c1ccc(N2CCCCS2(=O)=O)cc1 the results were HP1b binding inh inactive, G9a block inactive, JMJD2A Tudor inactive and BAZ2B inh inactive.
Screening COc1ccc(OC)c(-n2c(-c3cnccn3)n[nH]c2=S)c1 returned Six1-Eya2 blk inactive, HP1b binding inh inactive, CtBP-E1A inh inactive, G9a block 10µM, JMJD2A Tudor inactive and BAZ2B inh inconclusive.
For COc1cc2[nH]c(=S)nc(NC3CCCC3)c2cc1OC the results were G9a block 32µM and BAZ2B inh inactive.
`COCCCNCC(O)COc1ccccc1F` (centres undefined) gave Six1-Eya2 blk inactive, HP1b binding inh inconclusive, CtBP-E1A inh inactive, G9a block inactive, JMJD2A Tudor 1.3µM and BAZ2B inh inactive.
For CC1=CCC2CC1C2(C)C (centres undefined) the results were G9a block inactive.
Screening CCn1c(CCNC(=O)c2cccs2)nnc1SCC(=O)c1ccc(OC)cc1 returned Six1-Eya2 blk inactive, HP1b binding inh inconclusive, CtBP-E1A inh inactive and JMJD2A Tudor 28µM.
COc1ccc(NC(=O)c2ccc(NC(=O)CCS(=O)(=O)c3cccs3)cc2)cc1OC was read as HP1b binding inh inactive, G9a block inactive, JMJD2A Tudor inactive and BAZ2B inh inactive.
For COC(=O)[C@@]1(Cc2ccc(F)cc2)[C@H]2c3cc(C(=O)N(C)C)n(Cc4ccc(OC(F)(F)F)cc4)c3C[C@H]2CN1C(=O)c1ccccc1 the results were G9a block 50.1µM and BAZ2B inh inactive.
`Nc1ccc(Oc2ccc(F)cc2)nc1` gave Six1-Eya2 blk inactive, HP1b binding inh inactive, CtBP-E1A inh inactive, G9a block inactive, JMJD2A Tudor inactive and BAZ2B inh inactive.
COc1ccccc1NC(=O)CSC1=Nc2ccccc2C2=NC(CCC(=O)NCc3ccco3)C(=O)N12 (centres undefined) was read as HP1b binding inh inactive, G9a block inactive, JMJD2A Tudor inactive and BAZ2B inh inactive.
For CCCN1CCc2[nH]c(=S)[nH]c(=O)c2C1 the results were Six1-Eya2 blk inactive, HP1b binding inh inactive, CtBP-E1A inh inactive, G9a block 32µM, JMJD2A Tudor inconclusive and BAZ2B inh inactive.
`O=C(Oc1ccccc1Cl)c1ccccc1` gave Six1-Eya2 blk inactive, HP1b binding inh inactive, CtBP-E1A inh inactive and JMJD2A Tudor inactive.
Screening CCO[C@H]1OC(C(=O)NC2CC2)=C[C@@H](c2csc3ccccc23)[C@@H]1CCCO returned Six1-Eya2 blk inactive, HP1b binding inh inactive, CtBP-E1A inh inactive, G9a block inactive, JMJD2A Tudor inactive and BAZ2B inh inactive.
Screening O=C(NC(=S)Nc1ccccc1O)c1ccc(-c2ccc(Cl)cc2)o1 returned Six1-Eya2 blk inactive, HP1b binding inh inactive, CtBP-E1A inh inactive, G9a block inactive[2.33 µM], JMJD2A Tudor inactive[11.4 µM] and BAZ2B inh inactive.
Screening COc1ccc(-c2cc(NC(C)=O)c3ncc(-c4ccccc4)n3c2)c(OC)c1 returned Six1-Eya2 blk inactive and CtBP-E1A inh inactive.
`S=C1NCCOCCOCCOCCOCCN1` gave Six1-Eya2 blk inactive, HP1b binding inh inactive, CtBP-E1A inh inactive, G9a block inconclusive, JMJD2A Tudor inactive and BAZ2B inh inactive.
For O=C(NC1CC1)c1cc(=S)[nH]c2ccccc12 the results were Six1-Eya2 blk inactive, HP1b binding inh inactive, CtBP-E1A inh inactive and JMJD2A Tudor 17.8µM.
For Cc1ccc2sc(N3CCN(CCNC(=O)c4ccco4)CC3)nc2c1C the results were Six1-Eya2 blk inactive, HP1b binding inh inactive, CtBP-E1A inh inactive, G9a block 45µM, JMJD2A Tudor inconclusive and BAZ2B inh inconclusive.
Screening O=C1NC(c2cc(Cl)cc([N+](=O)[O-])c2O)Nc2ccccc21 (centres undefined) returned Six1-Eya2 blk inactive, HP1b binding inh inactive, CtBP-E1A inh inactive, JMJD2A Tudor inconclusive and BAZ2B inh 40µM.
CC(C)c1ccc(NC(=O)CCNS(=O)(=O)c2ccc3c(c2)CCCC(=O)N3)cc1 was read as HP1b binding inh inactive, G9a block inactive, JMJD2A Tudor inactive and BAZ2B inh inactive.
Screening Nc1ccccc1C(=O)NNc1c2ccccc2nc2ccccc12 returned Six1-Eya2 blk inconclusive, HP1b binding inh 18µM, G9a block 18µM, JMJD2A Tudor 32µM and BAZ2B inh 28µM.
O=C(Cn1cnc([N+](=O)[O-])n1)N/N=C/c1ccc(O)cc1O was read as Six1-Eya2 blk -92, HP1b binding inh inactive, CtBP-E1A inh -96, G9a block inactive, JMJD2A Tudor 63µM and BAZ2B inh 28µM.
`CC(=O)OC1CCC2(C)C3CC(=O)C4(C)C(CC5OC6(CCC(C)CO6)C(C)C54)C3CC[C@H]2C1` (some centres undefined) gave G9a block inactive[2.33 µM].
S=c1[nH]nc(-c2cc(-c3ccco3)[nH]n2)n1-c1ccccc1 was read as Six1-Eya2 blk inactive, HP1b binding inh inactive, CtBP-E1A inh inactive, G9a block inactive[0.501 µM], JMJD2A Tudor 50µM and BAZ2B inh inconclusive.

High-throughput results (PubChem BioAssay)
